PubChem BioAssay (NCATS)
Results filed as inconclusive are left out. Where a call stands in place of a potency, no number is given. Activity calls are given as the source filed them. Unless noted, calls follow the shape of the dose curve; as a rule, active = well fitted curve in the direction sought with a large enough effect; inconclusive = small, poorly fitted or top-dose-only effect, or another doubt; inactive = no such curve, though single readings can be large; an effect the other way counts as inactive or inconclusive.

Experiments:
[1] = target: Atrial natriuretic peptide receptor 1 (Homo sapiens) (UniProt P16066); test: Natriuretic polypeptide receptor (hNpr1) antagonism - Pilot screen (AID 1347049; calls by dose curve;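 also: HEK293 cells with hNpr1 and GloSensor cGMP luciferase stimulated by 0.1 nM hNppA; agonist-evoked cGMP luminescence read 20 min after hNppA addition; series mostly up to about 58 µM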)
Sequence of Atrial natriuretic peptide receptor 1 (Homo sapiens) (P16066 whole entry, looked up): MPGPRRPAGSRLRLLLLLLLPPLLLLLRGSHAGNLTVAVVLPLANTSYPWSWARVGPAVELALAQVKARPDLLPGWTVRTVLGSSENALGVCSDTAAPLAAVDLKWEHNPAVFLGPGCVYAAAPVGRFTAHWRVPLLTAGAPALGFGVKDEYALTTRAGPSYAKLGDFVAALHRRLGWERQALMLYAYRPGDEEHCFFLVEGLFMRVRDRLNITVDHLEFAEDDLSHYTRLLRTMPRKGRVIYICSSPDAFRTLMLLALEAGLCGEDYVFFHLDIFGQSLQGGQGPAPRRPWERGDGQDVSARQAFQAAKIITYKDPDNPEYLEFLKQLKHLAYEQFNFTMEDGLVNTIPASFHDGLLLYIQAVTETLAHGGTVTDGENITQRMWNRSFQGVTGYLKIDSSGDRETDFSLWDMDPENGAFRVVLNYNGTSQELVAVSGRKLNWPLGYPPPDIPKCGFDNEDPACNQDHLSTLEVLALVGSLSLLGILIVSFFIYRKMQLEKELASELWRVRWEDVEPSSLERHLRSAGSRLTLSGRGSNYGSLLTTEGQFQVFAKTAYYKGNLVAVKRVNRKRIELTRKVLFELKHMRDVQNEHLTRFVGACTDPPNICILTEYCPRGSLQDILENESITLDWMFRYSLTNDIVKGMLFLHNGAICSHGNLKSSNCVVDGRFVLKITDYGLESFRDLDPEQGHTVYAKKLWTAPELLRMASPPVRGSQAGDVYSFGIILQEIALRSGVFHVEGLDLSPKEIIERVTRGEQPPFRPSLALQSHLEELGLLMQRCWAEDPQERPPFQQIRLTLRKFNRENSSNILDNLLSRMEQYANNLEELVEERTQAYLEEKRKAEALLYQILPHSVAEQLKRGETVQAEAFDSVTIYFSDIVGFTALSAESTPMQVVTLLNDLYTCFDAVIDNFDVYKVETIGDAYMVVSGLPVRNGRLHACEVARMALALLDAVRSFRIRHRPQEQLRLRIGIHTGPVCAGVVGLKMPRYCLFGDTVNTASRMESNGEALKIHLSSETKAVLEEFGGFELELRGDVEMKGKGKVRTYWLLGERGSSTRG
How it was run: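 Cells expressing receptor plus cGMP biosensor are seeded and incubated overnight at 37C, then loaded with GloSensor reagent (2% final) at room temperature for 2 h. Library compounds go on for 30 min. A pre-read precedes agonist (hNppA, 0.1 nM final) and a 20-min readout.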

[2] = target: Atrial natriuretic peptide receptor 2 (Homo sapiens) (UniProt P20594); test: Natriuretic polypeptide receptor (hNpr2) antagonism - Pilot subtype selectivity assay (AID 1347050; calls by dose curve)
Sequence of Atrial natriuretic peptide receptor 2 (Homo sapiens) (P20594 whole entry, looked up): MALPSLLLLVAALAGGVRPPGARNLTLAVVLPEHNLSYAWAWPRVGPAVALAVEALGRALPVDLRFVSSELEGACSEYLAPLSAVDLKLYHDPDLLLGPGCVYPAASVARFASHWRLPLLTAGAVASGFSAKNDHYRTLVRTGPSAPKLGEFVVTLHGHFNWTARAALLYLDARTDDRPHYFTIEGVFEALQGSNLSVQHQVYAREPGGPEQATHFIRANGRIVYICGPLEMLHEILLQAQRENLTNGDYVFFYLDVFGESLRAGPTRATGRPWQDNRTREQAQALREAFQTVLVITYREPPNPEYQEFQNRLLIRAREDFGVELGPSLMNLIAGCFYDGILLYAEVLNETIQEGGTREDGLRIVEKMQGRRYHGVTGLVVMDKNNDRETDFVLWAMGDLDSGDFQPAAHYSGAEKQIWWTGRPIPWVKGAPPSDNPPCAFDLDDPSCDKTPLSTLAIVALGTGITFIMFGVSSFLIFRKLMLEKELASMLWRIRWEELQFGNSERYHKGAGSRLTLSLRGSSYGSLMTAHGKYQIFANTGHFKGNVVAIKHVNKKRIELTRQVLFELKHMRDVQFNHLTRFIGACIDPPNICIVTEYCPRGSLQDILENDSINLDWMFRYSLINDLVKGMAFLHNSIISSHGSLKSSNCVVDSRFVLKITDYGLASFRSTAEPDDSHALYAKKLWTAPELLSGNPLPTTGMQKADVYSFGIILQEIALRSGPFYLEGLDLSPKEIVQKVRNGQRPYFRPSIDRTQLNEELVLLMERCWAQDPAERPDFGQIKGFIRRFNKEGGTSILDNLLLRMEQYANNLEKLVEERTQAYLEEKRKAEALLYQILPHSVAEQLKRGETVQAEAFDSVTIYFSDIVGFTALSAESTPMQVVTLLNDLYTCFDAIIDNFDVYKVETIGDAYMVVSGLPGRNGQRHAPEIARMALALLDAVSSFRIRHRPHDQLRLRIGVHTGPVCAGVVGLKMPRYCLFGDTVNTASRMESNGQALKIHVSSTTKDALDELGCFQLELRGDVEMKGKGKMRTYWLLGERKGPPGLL
How it was run: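 Read-out: GloSensor luminescence (CCD imager), baseline vs post-stimulation. HEK293 cells expressing hNpr2; compounds pre-incubated 30-50 min at ambient temperature; hNppC 1 nM final, 20 min.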

[3] = NS1 protein of Zika virus - qHTS assay to identify small molecule inhibitors in human HEK 293 cells (AID 1347053); also: nearly all actives have a fitted effect of over 55% in size; also: potency is read from the fitted curve at half-maximal effect
How it was run: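 TR-FRET signal from two anti-ZIKV NS1 antibodies quantified NS1 in HEK 293 cells 24 h after MR766 infection at MOI = 0.5; compounds were added 1 h before virus. Uninfected cells and infected cells defined the NS1 normalization range.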

[4] = target: T1, Tyrosine-protein phosphatase non-receptor type substrate 1 (Homo sapiens) + Leukocyte surface antigen CD47 (Homo sapiens) (UniProt P78324+Q08722); test: CD47-SIRPalpha protein protein interaction - HTRF assay qHTS validation (AID 1347058; active = well fitted curve in the direction sought with a large enough effect in the signal ratio, not every such curve was filed as active; the % refers to the signal ratio; also: series mostly up to about 38 µM)
T1 sequence (P78324 whole entry, looked up, the tested form may be a part): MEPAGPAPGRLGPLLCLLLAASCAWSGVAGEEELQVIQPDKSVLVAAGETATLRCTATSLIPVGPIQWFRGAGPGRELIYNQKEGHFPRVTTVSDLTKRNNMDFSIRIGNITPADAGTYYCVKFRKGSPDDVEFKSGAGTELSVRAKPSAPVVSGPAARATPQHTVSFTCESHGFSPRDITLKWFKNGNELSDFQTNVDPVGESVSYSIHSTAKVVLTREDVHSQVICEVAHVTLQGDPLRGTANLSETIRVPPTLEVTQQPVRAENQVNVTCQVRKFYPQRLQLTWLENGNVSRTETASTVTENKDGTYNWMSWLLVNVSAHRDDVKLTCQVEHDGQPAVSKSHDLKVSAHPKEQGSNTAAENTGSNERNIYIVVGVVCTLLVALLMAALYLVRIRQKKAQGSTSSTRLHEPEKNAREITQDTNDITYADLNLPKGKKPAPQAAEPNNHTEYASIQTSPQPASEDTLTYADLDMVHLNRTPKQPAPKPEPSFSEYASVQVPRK
T1 sequence (Q08722 whole entry, looked up, the tested form may be a part): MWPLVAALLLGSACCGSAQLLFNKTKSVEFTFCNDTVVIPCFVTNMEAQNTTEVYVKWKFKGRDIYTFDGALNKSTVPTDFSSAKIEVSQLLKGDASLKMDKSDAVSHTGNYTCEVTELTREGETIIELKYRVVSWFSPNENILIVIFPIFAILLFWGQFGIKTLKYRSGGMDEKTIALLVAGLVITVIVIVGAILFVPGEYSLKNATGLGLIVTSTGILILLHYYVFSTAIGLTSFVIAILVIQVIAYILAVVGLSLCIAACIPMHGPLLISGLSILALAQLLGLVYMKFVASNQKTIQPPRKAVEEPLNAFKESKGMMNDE
How it was run: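 Soluble extracellular domains (6His-CD47, Avi-tag-biotinylated SIRPalpha) in PBS pH 7.4 with 0.05% IGEPAL CA-630. Compounds were preincubated 30 min at RT with CD47 and anti-His-Eu, then SIRPalpha and SAV-XL665 were added. TR-FRET 665/615 ratio.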

[5] = target: Parathyroid hormone/parathyroid hormone-related peptide receptor (Homo sapiens) (UniProt Q03431); test: qHTS for PTHR1 Agonists: Optimization Screen against the NCGC LOPAC library (AID 1347079);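 also: GloSensor cAMP luminescence in HEK-293 GP2 cells expressing human PTHR1 with IBMX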
Sequence of Parathyroid hormone/parathyroid hormone-related peptide receptor (Homo sapiens) (Q03431 whole entry, looked up): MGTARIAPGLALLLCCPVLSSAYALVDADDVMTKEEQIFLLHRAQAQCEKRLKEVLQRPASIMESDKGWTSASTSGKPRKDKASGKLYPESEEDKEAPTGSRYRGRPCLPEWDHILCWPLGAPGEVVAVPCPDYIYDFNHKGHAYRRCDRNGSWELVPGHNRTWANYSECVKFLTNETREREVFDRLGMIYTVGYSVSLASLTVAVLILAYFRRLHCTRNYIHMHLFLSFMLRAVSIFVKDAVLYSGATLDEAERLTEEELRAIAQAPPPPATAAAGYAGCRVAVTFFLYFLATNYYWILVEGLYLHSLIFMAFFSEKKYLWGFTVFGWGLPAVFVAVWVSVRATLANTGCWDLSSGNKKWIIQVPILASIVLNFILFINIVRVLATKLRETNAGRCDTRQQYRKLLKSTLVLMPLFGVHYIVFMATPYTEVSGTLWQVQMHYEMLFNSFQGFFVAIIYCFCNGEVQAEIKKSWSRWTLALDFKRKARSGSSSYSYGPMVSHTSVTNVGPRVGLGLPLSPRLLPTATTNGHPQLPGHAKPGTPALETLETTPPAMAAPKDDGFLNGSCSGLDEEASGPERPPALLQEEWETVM
How it was run: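 HEK-293 GP2 cells, PTHR1 + GloSensor cAMP; 3000 cells/well, o/n. Luciferin + IBMX 0.5mM each (stock), 1 hr 37C. Cpd titration, 1 hr 37C. Lum after 15 min RT. Ctrl M-PTH(1-15) top 10uM.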

[6] = qHTS of pediatric cancer cell lines to identify multiple opportunities for drug repurposing: Primary screen for DAOY cells (AID 1347090); also: nearly all actives have a fitted effect of over 55% in size; also: potency is read from the fitted curve at half-maximal effect
How it was run: (§1)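 Eight- or eleven-point concentration series, 48 h treatment at 37 degrees C in growth media; readout CellTiter-Glo luminescence. Potency and efficacy were taken from the concentration-response curves.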

[7] = qHTS of pediatric cancer cell lines to identify multiple opportunities for drug repurposing: Primary screen for SJ-GBM2 cells (AID 1347091); also: potency is read from the fitted curve at half-maximal effect
How it was run: as §1

[8] = target: T1, Tyrosine-protein phosphatase non-receptor type substrate 1 (Homo sapiens) + Leukocyte surface antigen CD47 (Homo sapiens); test: CD47-SIRPalpha protein protein interaction - LANCE assay qHTS validation (AID 1347057; active = well fitted curve in the direction sought with a large enough effect in the signal ratio, with a control signal flat, not every such curve was filed as active; the % refers to the signal ratio; also: series mostly up to about 38 µM)
How it was run: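 Inhibition of soluble CD47/SIRPalpha ectodomain association by titrated compounds, measured as 665/615 nm time-resolved FRET ratio after sequential 30 min room-temperature incubations.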

[9] = target: T1, Tyrosine-protein phosphatase non-receptor type substrate 1 (Homo sapiens) + Leukocyte surface antigen CD47 (Homo sapiens); test: CD47-SIRPalpha protein protein interaction - Alpha assay qHTS validation (AID 1347059);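 also: bead proximity luminescence from CD47 binding SIRPalpha after compound preincubation with SIRPalpha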
How it was run: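 In PBS (pH 7.4) with 0.05% IGEPAL CA-630, compound is preincubated with biotin-Avi-SIRPalpha ectodomain before His-CD47 ectodomain and affinity beads are added. Light-protected room-temperature incubations; AlphaScreen readout.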

[10] = qHTS of pediatric cancer cell lines to identify multiple opportunities for drug repurposing: Primary screen for TC32 cells (AID 1347089); also: nearly all actives have a fitted effect of over 60% in size; also: potency is read from the fitted curve at half-maximal effect
How it was run: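 A viability screen of TC32 cells was run over 48 h, with primary MIPE doses spanning 0.78 nM–46 µM and NPC doses 0.59 nM–46 µM. ATP luminescence (CellTiter-Glo) served as the read-out.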

Row | SMILES | Potency [1] | Potency [2] | Potency [3] | outcome [4] | outcome [5] | Potency [6] | Potency [7] | outcome [8] | Potency [9] | Potency [10]
1 | NNc1nncc2ccccc12 | inactive | inactive | inactive | inactive | inactive | inactive | inactive |  |  | 
2 | COc1ccccc1N1CCN(CCN(C(=O)C2CCCCC2)c2ccccn2)CC1 | inactive | inactive | inactive | inactive | inactive |  | inactive | inactive | inactive | inactive
3 | c1cnc2cc3c(cc2n1)C1CNCC3C1 |  |  | inactive | inactive |  | inactive | inactive | inactive | inactive | inactive
4 | Oc1ccc(-c2nc(-c3ccc(F)cc3)c(-c3ccncc3)[nH]2)cc1 |  | inactive | inactive |  | inactive | 23.5 µM (active) |  | inactive | inactive | 
5 | CC(=O)O[C@H]1C(=O)[C@@]2(C)C([C@H](OC(=O)c3ccccc3)[C@]3(O)C[C@H](OC(=O)[C@H](O)[C@@H](NC(=O)c4ccccc4)c4ccccc4)C(C)=C1C3(C)C)[C@]1(OC(C)=O)CO[C@@H]1C[C@@H]2O (stereo not given in full) |  | inactive | 0.0066 µM (active) |  | inactive |  |  |  |  | 0.0017 µM (active)
6 | O=c1ccc2ccc(O)c(O)c2o1 | inactive | inactive | inactive |  | inactive | 7.43 µM (active) | inactive | inactive | inactive | inactive
7 | Nc1nc(N)c(N=O)c(OCC2CCCCC2)n1 | inactive | inactive | inactive |  | inactive |  | 9.35 µM (active) |  | inactive | 
8 | CCOC(=O)C(C)Oc1cccc2c(=O)n(CC(=O)Nc3ccc4c(c3)OCCO4)ccc12 (stereo not given) | inactive | inactive | inactive | inactive | inactive |  | inactive | inactive | inactive | inactive
9 | NCCCCNCCCN | inactive | inactive | inactive | inactive | inactive | inactive | inactive | inactive | inactive | inactive
10 | NC(=NCc1ccccc1)NC(=O)c1nc(Cl)c(N)nc1N | inactive | inactive | inactive |  | inactive | 18.7 µM (active) | inactive | inactive | inactive | inactive
11 | OC(CN1CCN(c2cccc(Cl)c2)CC1)C(c1ccccc1)c1ccccc1 (stereo not given) |  | inactive | inactive |  | inactive |  |  |  |  | inactive
12 | CC(=O)N1CCN(c2ccc(OC[C@H]3CO[C@](Cn4ccnc4)(c4ccc(Cl)cc4Cl)O3)cc2)CC1 | inactive | inactive | inactive | inactive | inactive |  |  | inactive |  | 
13 | O=C1c2ccccc2-c2n[nH]c3cccc1c23 |  | inactive | inactive |  | inactive |  | inactive |  | inactive | 
14 | O=C1NC(=O)C(c2ccccc2[N+](=O)[O-])=C1Nc1ccc(O)c(Cl)c1 | inactive | inactive | inactive |  | inactive | inactive |  | inactive | inactive | 
15 | O=C(CCc1ccc(O)cc1)c1c(O)cc(O)cc1O | inactive | inactive | inactive | inactive | inactive | 0.118 µM (active) |  | inactive | inactive | 
16 | O=c1c(O)c(-c2cc(O)c(O)c(O)c2)oc2cc(O)cc(O)c12 |  | inactive | inactive |  | inactive | inactive | inactive | inactive | inactive | inactive
17 | COCCCN1CCC(NC(=O)c2cc(Cl)c(N)c3c2OCC3)CC1 |  |  | inactive |  |  | inactive | inactive |  |  | inactive
18 | Cc1nccn1CC1CCc2c(c3ccccc3n2C)C1=O (stereo not given) |  |  | inactive |  |  | inactive | inactive |  |  | inactive
19 | CN(C)C(=O)[C@H](O)[C@H](Cc1ccccc1)NC(=O)c1cc2cc(Cl)ccc2[nH]1 |  |  | inactive | inactive |  | 7.43 µM (active) | 4.69 µM (active) | inactive | inactive | 
20 | CC(C)[C@H](N)C(=O)OCCOCn1cnc2c(=O)[nH]c(N)nc21 |  |  | inactive |  |  | inactive | inactive |  |  | inactive
21 | C[C@@H](c1ncncc1F)[C@](O)(Cn1cncn1)c1ccc(F)cc1F |  |  | inactive | inactive |  |  | inactive | inactive | inactive | 
22 | CC1Cc2ccccc2N1NC(=O)c1ccc(Cl)c(S(N)(=O)=O)c1 (stereo not given) |  |  | inactive |  |  | inactive | inactive |  |  | inactive
23 | NS(=O)(=O)c1cc(C(=O)O)c(NCc2ccco2)cc1Cl |  |  | inactive |  |  | inactive | inactive |  |  | inactive
